According to PubChem BioAssay AID612 (The Scripps Research Institute Molecular Screening Center, 2007):
About 420 (0.68%) of roughly 62,000 compounds were called active. The sample holds actives, similar compounds and a random draw of the others, so the mix is not that of the screen.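 The calls were made as follows: active = inhibition above the mean of all tested compounds plus 3 SD (cut at about 43% in these data); inactive = the rest.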

The molecules below were run against 5-hydroxytryptamine receptor 1A (Homo sapiens) (UniProt P08908) (assay: human 5-HT1a receptor antagonists, primary screen, cell-based, CHO, Ga15 NFAT-bla reporter (AID 612;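 also: receptor stimulated by 5-CT agonist at 100 nM near EC80; beta-lactamase reporter measured by ratiometric fluorescence of a cleavable substrate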)). Details: CHO 5-HT1a Ga15 NFAT-bla reporter, antagonist mode; at 10 µM; stronger effect = higher value.
Chain of 5-hydroxytryptamine receptor 1A (Homo sapiens) (P08908 whole entry, looked up): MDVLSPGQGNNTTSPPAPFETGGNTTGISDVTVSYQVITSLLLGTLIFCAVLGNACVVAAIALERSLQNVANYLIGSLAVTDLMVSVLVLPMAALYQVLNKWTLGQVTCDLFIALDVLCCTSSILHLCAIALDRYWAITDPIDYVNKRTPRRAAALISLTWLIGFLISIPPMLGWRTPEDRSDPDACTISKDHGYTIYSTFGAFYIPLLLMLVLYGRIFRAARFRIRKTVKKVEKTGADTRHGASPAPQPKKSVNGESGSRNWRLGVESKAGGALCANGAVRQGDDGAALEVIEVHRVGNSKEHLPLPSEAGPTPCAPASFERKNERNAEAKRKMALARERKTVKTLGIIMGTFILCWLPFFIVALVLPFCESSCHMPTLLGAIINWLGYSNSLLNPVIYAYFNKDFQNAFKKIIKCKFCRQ
For `CCN(Cc1ccccc1)C(=O)CSc1nc(C)cc2c1C(=O)OC2`, the inhibition was -9% (inactive).
With `COc1ccc(N2C(=O)C3CCCN3C2c2cccs2)cc1` (stereo not given) the inhibition was 19.9% (inactive).
For `COc1nc(NCc2ccc(Cl)cc2)nc(OC)n1`, the inhibition was -1.3% (inactive).
`CC1(C)C(=O)C2(CCCCC2)C(=O)OC1c1cccs1` (stereo not given) was tested, and the inhibition was -2.8% (inactive).
In the case of `CCn1c(SCC(=O)Nc2nccs2)nnc1-c1ccncc1`, the inhibition is reported as -5% (inactive).
For `O=C(NC1=NCCS1)c1ccc(Cl)s1`, the inhibition was 10.2% (inactive).
With `c1ccc(-n2ncc3c2ncn2c(C4CCCCC4)nnc32)cc1` the inhibition was -3.1% (inactive).
In the case of `CCC1C(C#N)=C(SC)NC2=C1C(=O)CC(C)(C)C2` (stereo not given), the inhibition is reported as 0.2% (inactive).
`CCCCn1c(SCC(=O)N2CCC(C(=O)OCC)CC2)nc2cc(S(N)(=O)=O)ccc21` was tested, and the inhibition was 5.5% (inactive).
In the case of `CCC(C)NC(=O)N[C@@H](CCSC)C(=O)O` (stereo not given in full), the inhibition is reported as -11.6% (inactive).
With `O=C(Nc1ccc(-c2nnc(-c3ccccc3)o2)cc1)C1CCCO1` (stereo not given) the inhibition was 9.7% (inactive).
In the case of `CC(=O)c1sc2nc(SCC(=O)N3CCCCC3)[nH]c(=O)c2c1C`, the inhibition is reported as -6.6% (inactive).
With `O=C(OCC(O)C(O)COC(=O)c1ccccc1)c1ccccc1` (stereo not given) the inhibition was -11.9% (inactive).
`COc1ccccc1-n1cnc2cc(C(=O)NCC3CCCO3)ccc21` (stereo not given) was tested, and the inhibition was 10.8% (inactive).
In the case of `CN(CCCNC(=O)CN1C(=O)CC(C)(C)S(=O)(=O)c2ccccc21)C1CCCCC1`, the inhibition is reported as -7.9% (inactive).
`COc1ccc(C(C(O)C(=O)c2c[nH]c3ccccc23)N2CCN(c3ccccc3)CC2)cc1` (stereo not given) was tested, and the inhibition was 43.9% (active).
`O=C(CSCc1cccs1)N1CCCC1` was tested, and the inhibition was -5.9% (inactive).
For `C/C(CC(O)(/C=N/O)c1ccccc1)=N\O` (stereo not given), the inhibition was 7.7% (inactive).
For `COCCOC(=O)C1=C(C)N=c2s/c(=C\c3cccs3)c(=O)n2C1c1cccs1` (stereo not given), the inhibition was 6.2% (inactive).
`C=CCSc1nnc(Cn2c(=O)sc3ccccc32)n1C` was tested, and the inhibition was -0.5% (inactive).
